DT40 TDP1 no CPT = qHTS for Inhibitors of human tyrosyl-DNA phosphodiesterase 1 (TDP1): qHTS in cells in absence of CPT; DT40 Tdp1-/- hTDP1 cells, no CPT, ATP luminescence, 48 h; Potency, µM (top dose mostly 46.2 µM), for the others: top-dose activity change, negative = growth inhibition, hits mostly inhibitors; hit rate 15% among 420,000; AID 686978, 2013; note: nearly all actives have a fitted effect of over 55% in size
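No-CPT arm: Tdp1-/-;hTDP1 DT40 cells (400/well) plus compounds, incubated ≥48 hr at 37 °C. Readout CellTiter-Glo luminescence.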
TDP1 cell CPT = DT40-hTDP1 cell growth loss with CPT; chicken DT40 Tdp1-/-;hTDP1 cells + 20 nM CPT, ATP luminescence, 48 h; Potency, µM (series often up to 46.2 µM), for inactives: top-dose activity change, negative = growth inhibition, actives largely listed as inhibitors; hit rate 12% among 420,000; AID 686979; note: nearly all actives have a fitted effect of over 55% in size
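Chicken DT40 Tdp1-/- cells complemented with human TDP1, 400 cells/well, exposed to compounds plus 20 nM camptothecin for at least 48 h at 37 C; viability read as ATP content by CellTiter-Glo luminescence.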
ELG1 DNA repair = blocks ELG1-dependent DNA repair in HEK293T cells; HEK293T ELG1-luciferase reporter, luminescence, 16 h; DNA damage induced by 5-fluorouridine; AID 504467; Potency, µM (titrated, usually from 46.1 µM), for inactives: top-dose activity change, negative = inhibition, hits mostly inhibitors; hit rate 2.3% among 330,000; note: nearly all actives have a fitted effect of over 55% in size
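Step one: seed 2,000 cells per well. Step two: pin-transfer compound or DMSO alongside 5-fluorouridine. Step three: incubate 16 hr, 37 °C, 5% CO2. Step four: add ONE-Glo, wait 30 min, read luminescence.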
RORg inh = ROR gamma (mouse) transcription inhibition. Drosophila S2 Gal4-RORgamma UAS-luciferase reporter, 20 h. AID 2551. Potency, µM (series often up to 53.6 µM), for inactives: at the top dose activity change, negative = inhibition, actives largely listed as inhibitors. hit rate 5.4% among 310,000; note: nearly all actives have a fitted effect of over 60% in size
Target sequence (P51450 whole entry, looked up, the tested form may be a part): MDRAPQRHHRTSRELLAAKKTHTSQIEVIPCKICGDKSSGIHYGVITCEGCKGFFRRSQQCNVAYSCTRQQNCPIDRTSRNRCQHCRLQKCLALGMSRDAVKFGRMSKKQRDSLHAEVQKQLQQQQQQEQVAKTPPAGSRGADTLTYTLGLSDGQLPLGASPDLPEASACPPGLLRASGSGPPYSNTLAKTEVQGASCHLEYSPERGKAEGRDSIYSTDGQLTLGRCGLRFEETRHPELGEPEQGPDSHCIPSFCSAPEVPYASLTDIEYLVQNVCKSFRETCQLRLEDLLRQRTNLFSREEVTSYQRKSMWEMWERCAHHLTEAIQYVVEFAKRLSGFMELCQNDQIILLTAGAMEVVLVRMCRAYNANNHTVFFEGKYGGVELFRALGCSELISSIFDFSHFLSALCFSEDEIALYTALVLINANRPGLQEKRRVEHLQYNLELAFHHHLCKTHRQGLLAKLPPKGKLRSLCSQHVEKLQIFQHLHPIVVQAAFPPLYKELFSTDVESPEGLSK
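In this cell-based reporter format, copper sulfate (700 uM final) drives Gal4–ROR gamma fusion expression from a metallothionein promoter in Drosophila Schneider cells; compounds preincubated 1 hr, reporter read after 20 hr at ambient temperature.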
Gal4-VP16 FLuc = Gal4-VP16 reporter inhibition counter-screen; Drosophila S2 Gal4-VP16 UAS-luciferase, luminescence, 20 h; hit rate 3.5% among 310,000; Potency, µM (titrated, usually from 53.6 µM), for the others: top-dose activity, negative = inhibition, actives largely listed as inhibitors;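 note: Gal4-VP16 expression switched on by copper sulfate through the metallothionein promoter; nearly all actives have a fitted effect of over 50% in size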
12-LOX inh = inhibitors of human 12S-lipoxygenase ALOX12; P18054; purified 12hLO, xylenol orange hydroperoxide absorbance; Potency, µM (highest dose often 108 µM), for the others: at the top dose activity change, negative = inhibition, usual class: inhibitors; hit rate 1.1% among 580,000
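Purified human 12hLO at 150 nM in 25 mM Hepes, 0.01% Triton X-100, pH 7.0, preincubated 15 min at room temperature with compound. Reaction started with 40 uM arachidonic acid, 30 min at room temperature. Hydroperoxide measured by Fe-xylenol orange, 573/405 nm absorbance ratio.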
* hit, by the source's call; i = inactive; ? = inconclusive; / = no result given; [ ] = dose if it differs, or a comment. Only some compounds are listed: those with a hit (about 15% of all), similar ones and a draw of the others. Calls come from the whole dose curve; as a rule, active = well fitted curve in the direction sought with a large enough effect; inconclusive = small, poorly fitted or top-dose-only effect, or another doubt; inactive = no such curve, though single readings can be large; an effect the other way counts as inactive or inconclusive. % is set by controls: 0 for no effect and ±100 for the full control effect; potency is the fitted concentration of half-maximal effect.

SMILES	DT40 TDP1 no CPT	TDP1 cell CPT	ELG1 DNA repair	RORg inh	Gal4-VP16 FLuc	12-LOX inh
N#CC1(NC(=O)CSc2c(Cl)cccc2Cl)CCCCC1	/	/	/	/	/	14.1µM*
Cc1cc(C)c(NC(=O)C(=O)NCCc2csc(-c3ccc(F)cc3)n2)c(C)c1	16.4µM*	18.4µM*	/	/	/	-27.4%
CCCCN(C)CCCNC(=O)Cn1cc2c(n1)-c1c(oc(C(=O)N3CCCC3)c1C)CC2	?	?	/	/	/	-1.8%
O=C(NC1C[C@H]2CC[C@@H](C1)N2C(=O)C1CCCC1)c1ccncc1 (stereo partly drawn)	/	/	/	/	/	2.8%
C=CCSc1nc2ccccc2n1C(=O)/C=C/c1ccc(OC)c(OC)c1	3.55µM*	5.01µM*	?	5.01µM*	11.2µM*	-4.1%
CCc1nc2c(OCc3ccc(Cl)cc3)cccn2c1N(C=O)Cc1ccc(OC)cc1	?	20.6µM*	/	/	/	-4.1%
O=C1CCC2(CNC(=O)c3ccco3)CCCC=C2N1 (stereo not drawn)	/	/	/	/	/	-3.7%
COc1ccc(CCNC(=O)c2coc(=O)c(Br)c2)cc1	1.3µM*	0.651µM*	?	-30.1%	0.6%	0.0%
Cn1nccc1C(=O)NCC1Cc2cc(-c3cccc(OC(F)(F)F)c3)ccc2O1 (stereo not drawn)	/	/	/	/	/	4.3%
COC(=O)c1c(NC(=O)CCCOc2ccc(C)cc2)sc2c1C(C(=O)OC)CC2 (stereo not drawn)	13µM*	14.6µM*	/	/	/	-42.8%
O=C(Nc1cccc(-n2cnnn2)c1)c1cc2ccccc2o1	-26.2%	-25.7%	-3.0%	24.2%	-10.4%	0.0%
CCN1CCCN(S(=O)(=O)c2cc(OC)ccc2OC)CC12CCOCC2	/	/	/	/	/	24.1%
O=C(Cn1cnc2c(nnn2-c2ccccc2)c1=O)N1CCCc2ccccc21	?	?	?	15.3%	-8.5%	2.9%
CCOC(=O)N1CCc2c(sc(NC(=O)Cc3ccccc3)c2C(=O)c2ccc(OC)cc2)C1	25.9µM*	?	?	-3.2%	-5.8%	?
Cc1nn2c(=O)cc(COC(=O)c3cccc(NC(=O)c4ccc(F)cc4)c3)nc2s1	10.3µM*	11.6µM*	/	/	/	-14.4%
COc1cc2nc(CSCC(=O)NC3CC(C)(C)NC(C)(C)C3)[nH]c(=O)c2cc1OC	/	/	/	/	/	-15.2%
O=C(CCCN1C(=O)/C(=C/c2cccc(Br)c2)SC1=S)Nc1cccnc1	16.4µM*	?	9.2µM*	14.1µM*	-9.1%	0.5%
CC(c1ccco1)N(C(=O)c1ccc(C(F)(F)F)cc1)c1ccccn1 (stereo not drawn)	?	-21.2%	-7.1%	10.9%	-12.3%	-4.4%
O=C(CN1CCCC1)Nc1nc(-c2ccc(Cl)cc2)cs1	16.4µM*	25.9µM*	/	/	/	/
O=C(O)[C@H]1C[C@H](C(=O)NCc2ccncc2)CN(C(=O)C2CCCC2)C1	/	/	/	/	/	9.3%
CCOCCn1c(=O)n(Cc2c(C)noc2C)c2cc(C(=O)O)cnc21	/	/	/	/	/	67.2%
O=C1CSC(=S)N1N=Cc1c(F)cccc1Cl	?	-27.2%	/	/	/	?
NN1C(=O)/C(=C2/Sc3ccccc3N2CCCS(=O)(=O)O)SC1=S	-8.7%	3.5%	3.0%	-10.6%	1.9%	14.1µM*
CC(C)c1cc(NCC2CCCCCN2)nc(N)n1 (stereo not drawn)	/	/	/	/	/	18.7%
CC1=C(C)CC(C(=O)N2CCCc3cc(C)ccc32)C(C(=O)O)C1 (stereo not drawn)	/	/	/	/	/	-14.0%
SMILES	DT40 TDP1 no CPT	TDP1 cell CPT	ELG1 DNA repair	RORg inh	Gal4-VP16 FLuc	12-LOX inh
COCCC(=O)Nc1ccc2c(c1)CN(C(=O)c1ccc(CSC)o1)CC2	2.91µM*	-28.2%	3.5%	39.8%	1.1%	-7.8%
Cc1ccccc1C(=O)N1CCC(C(=O)NCc2coc(-c3cccs3)n2)CC1	/	/	/	/	/	4.7%
Cc1cc(C)cc(NC(=S)Nc2ccccn2)c1	10.3µM*	13µM*	4.6%	1.12µM*	4.47µM*	6.31µM*
CNc1ccc(Br)cc(C(=O)/C=C/c2ccc3c(c2)OCO3)c1=O	18.4µM*	18.4µM*	?	-14.9%	0.0%	?
COc1ccc(C(=O)NCc2ccc3c(c2)CCN3C(=O)c2ccccc2)cc1	23.1µM*	23.1µM*	/	/	/	2.0%
CCC(C)NC(=O)c1ccc(N(C)C)cc1 (stereo not drawn)	/	/	/	/	/	-21.8%
COc1ccc(CC(=O)Nc2cccc(/C(C)=N/NC(=O)C3(C)CC3(Br)Br)c2)cc1 (stereo not drawn)	?	16.4µM*	-25.8%	?	-12.5%	4.5%
CCN(CC)CCCNC(=O)C1CCN(c2ncnc3nc[nH]c23)CC1	/	/	/	/	/	-5.6%
Cc1noc(C)c1S(=O)(=O)N1C[C@@H](Oc2ccccc2)C[C@H]1C(=O)N1CCCC1	/	/	/	/	/	-1.6%
C=CCSc1nnc2n(CCc3ccccc3)c(=O)c3c4c(sc3n12)COC(C)(C)C4	?	23.1µM*	-14.9%	-17.0%	-9.0%	133.9%
O=[N+]([O-])c1ccc(/C=N/n2c(COc3ccccc3)n[nH]c2=S)cc1	-13.5%	-18.0%	3.3%	7.08µM*	-26.1%	-17.3%
COc1cc2nc(N(CCN(C)C)C(=O)c3ccc4ccccc4c3)sc2cc1OC	-3.5%	-21.2%	4.5%	-21.8%	-15.0%	/
Cc1ccc(C(=O)Nc2cccc(C(F)(F)F)c2)cc1NC(=O)c1nccnc1N	-7.0%	-14.9%	?	-37.9%	?	-2.4%
O=C(CCl)N1CCN(S(=O)(=O)Cc2ccccc2)CC1	4.61µM*	18.4µM*	9.2µM*	/	/	-11.3%

Screens as filed in PubChem.
